KDM5B inhibitor – KDM5B demethylase inhibition; Q9UGL1; KDM5B demethylase, FDH-coupled NADH fluorescence (FDH is formaldehyde dehydrogenase); Potency, µM (top dose mostly 57.7 µM), actives largely listed as inhibitors; 220,000 compounds, 2.6% hits; AID 1347165; active means well fitted inhibition curve with a large enough effect; further: nearly all actives have a fitted effect of over 70% in size
Target sequence (Q9UGL1 whole entry, looked up): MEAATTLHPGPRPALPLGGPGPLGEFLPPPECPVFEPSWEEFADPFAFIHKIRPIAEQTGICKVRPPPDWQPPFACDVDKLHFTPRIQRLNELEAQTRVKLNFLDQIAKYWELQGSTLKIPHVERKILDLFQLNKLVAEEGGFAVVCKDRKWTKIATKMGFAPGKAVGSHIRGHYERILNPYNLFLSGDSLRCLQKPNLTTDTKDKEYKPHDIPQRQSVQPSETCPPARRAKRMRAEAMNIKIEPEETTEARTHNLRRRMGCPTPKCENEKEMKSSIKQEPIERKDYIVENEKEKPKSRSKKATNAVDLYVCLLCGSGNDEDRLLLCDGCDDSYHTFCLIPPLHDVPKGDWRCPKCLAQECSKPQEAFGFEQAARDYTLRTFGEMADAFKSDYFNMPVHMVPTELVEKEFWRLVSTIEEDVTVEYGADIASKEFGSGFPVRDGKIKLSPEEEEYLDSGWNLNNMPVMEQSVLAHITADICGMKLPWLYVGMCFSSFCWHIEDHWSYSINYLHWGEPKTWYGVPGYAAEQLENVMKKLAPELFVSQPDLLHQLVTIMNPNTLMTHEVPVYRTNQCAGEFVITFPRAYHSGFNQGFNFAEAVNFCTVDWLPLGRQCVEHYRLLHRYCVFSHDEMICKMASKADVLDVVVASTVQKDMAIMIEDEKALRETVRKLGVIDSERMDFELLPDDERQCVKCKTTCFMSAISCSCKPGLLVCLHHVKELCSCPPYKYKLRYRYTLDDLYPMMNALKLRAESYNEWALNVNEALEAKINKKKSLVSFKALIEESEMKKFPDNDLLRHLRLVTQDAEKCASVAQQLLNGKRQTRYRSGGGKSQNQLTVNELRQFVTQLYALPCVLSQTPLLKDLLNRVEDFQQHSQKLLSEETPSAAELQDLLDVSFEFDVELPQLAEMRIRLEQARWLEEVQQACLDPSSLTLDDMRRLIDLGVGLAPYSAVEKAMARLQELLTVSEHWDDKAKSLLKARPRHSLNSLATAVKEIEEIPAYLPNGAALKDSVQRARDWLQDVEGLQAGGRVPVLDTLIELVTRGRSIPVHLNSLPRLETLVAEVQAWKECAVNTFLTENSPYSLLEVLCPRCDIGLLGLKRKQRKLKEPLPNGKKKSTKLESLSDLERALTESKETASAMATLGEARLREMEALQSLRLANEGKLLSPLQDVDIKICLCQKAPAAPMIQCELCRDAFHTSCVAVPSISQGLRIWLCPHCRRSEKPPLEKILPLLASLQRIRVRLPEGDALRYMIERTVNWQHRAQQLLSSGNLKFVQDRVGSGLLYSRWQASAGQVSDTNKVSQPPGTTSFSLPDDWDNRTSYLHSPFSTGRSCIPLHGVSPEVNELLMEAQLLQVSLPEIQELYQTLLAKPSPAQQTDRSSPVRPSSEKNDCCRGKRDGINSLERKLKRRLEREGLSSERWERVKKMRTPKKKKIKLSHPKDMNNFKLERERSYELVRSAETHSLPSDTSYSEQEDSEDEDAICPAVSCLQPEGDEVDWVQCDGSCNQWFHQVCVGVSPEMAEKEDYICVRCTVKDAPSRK
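Compound dilutions met 200 nM (final) KDM5BΔAP for 10 min at room temperature before substrate addition. The substrate mix held 12.5 µM H3K4me3 with cofactors 25 µM α-ketoglutarate and 50 µM Fe²⁺. NADH signal gain over 30 min defined activity.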
Of the large screens only hits and unclear results are named; the others gave an inactive call; ! = repeats disagree. The entries come from a sample that favours hits as a whole.

O=C(c1ccccc1)N1CCN(Cc2ccc(=O)n(CC3CC3)c2)CC1	none
CNc1nnc(Sc2ccc(S(=O)(=O)NC(C)C)cc2[N+](=O)[O-])s1	none
CCn1c(CCC(N)=O)nnc1SC(C)C(=O)c1c[nH]c2ccccc12 (centres undefined)	none
COc1cncc(Nc2cnc3ccc(N(C)Cc4ccc(F)cc4)nn23)c1	KDM5B inhibitor 35µM
CCOCCCNC(=O)N1CCC(Cc2nc(-c3ccncc3)n[nH]2)CC1	KDM5B inhibitor 32µM
NC(=O)CN1CCCC(c2nc(-c3ccc4nc[nH]c4c3)no2)C1 (centres undefined)	none
COc1ccc(NC(=O)c2cnc3c(c2)N(c2ccccc2OC)CCC3)cn1	none
O=C(c1ccc(F)cc1)N1CCC(Cc2nc(-c3ccc(F)cc3)no2)CC1	none
CC(=O)N1Cc2ccccc2CC2(CCCN(CC3CCNC3)C2)C1 (centres undefined)	KDM5B inhibitor 25µM
COC(=O)CNC(=O)c1ccc2ccccc2c1	none
COC(=O)C1=C(C)N=C2SC=C(CC(=O)N(C)Cc3ccco3)N2C1c1cccc(Cl)c1 (centres undefined)	none
CN(C)C(=O)C1CCc2nnc(-c3ccc(Cl)cc3Cl)n21 (centres undefined)	none
COc1ccc(Nc2ccc3c(n2)CN(Cc2ccccc2F)C(=O)CO3)cc1	KDM5B inhibitor 35µM
CCOC(=O)C(N)c1ccccc1 (centres undefined)	none
O=C(NC1CCCCC1)c1ccncc1	none
CCOc1ccc(NC(=O)Cn2c(=O)n(-c3ccccc3)c(=O)c3c2cc(C)n3C)cc1	none
O=C(NCC1CCN(c2cc(-c3ccccc3)[nH]n2)CC1)c1ccc2nc[nH]c2c1	none
CC(NC(=O)CC1C=CCC1)c1cccs1 (centres undefined)	none
O=C(Nc1ccc(-c2cccc(F)c2)cc1)C1CCCN(C(=O)c2ccncc2)C1 (centres undefined)	none
COc1ccc(Nc2nc(CSc3nnc4n3CCCCC4)cs2)cc1	none
COCCn1c(SC(C)C(=O)NC(N)=O)nnc1-c1cccc(C)c1 (centres undefined)	none
CC(Sc1nnc(N2CCOCC2)n1-c1cccc(F)c1)c1nc2ccccc2c(=O)[nH]1 (centres undefined)	none
O=C(CSc1ncc(-c2cccc(Br)c2)o1)NC1CCCCC1	none
O=C(NCc1ccc(Cl)nc1)c1cn2c(n1)CN(C(=O)c1ccccc1F)CC2	none
O=C(NC1CCCCCC1)c1ccc2nccn2c1	KDM5B inhibitor 28.2µM
CCOC(=O)C(NC(=O)c1ccc(C)cc1)C(=O)OCC	none
Fc1cc(F)cc(Cc2nc3nccc(-c4ccccc4)n3n2)c1	KDM5B inhibitor 28µM
O=C(CCC1CCCN(S(=O)(=O)c2ccccc2)C1)N1CCc2ccccc2C1 (centres undefined)	KDM5B inhibitor 22.4µM
COc1cncc(Nc2cnc3ccc(-c4ccccc4OC)nn23)c1	none
COC(=O)N1CC2(Cc3ccccc3N([S+](C)(=O)[O-])C2)C1	none
CS(=O)(=O)N[C@H]1C[C@H]2C(=O)Nc3ccc(-c4cccs4)cc3C(=O)N2C1	KDM5B inhibitor 39.8µM
O=C(C1CCCC1)N1CC2(CCCCN2CC2CC2)Cc2ccccc21 (centres undefined)	none
COc1ccc(C)cc1NC(=O)N1CCC(OC2CCN(Cc3ccccc3)CC2)CC1	none
O=C(NCc1ccco1)N1CCCC2(C1)Nc1cccnc1NC2=NCc1ccccc1 (centres undefined)	KDM5B inhibitor 25.1µM
Cc1ccccc1-c1nnn(Cc2cc(Cl)c3c(c2)OCCCO3)n1	none
CC(NC(=O)C(C#N)C(=O)/C=C/c1ccccc1)c1ccccc1 (centres undefined)	none
CC(=O)N1Cc2ccccc2CC2(CCCCN2CC2CCOCC2)C1 (centres undefined)	none
COc1ccc(CC(=O)Nc2cccc3ccc(C)nc23)cc1	none
Fc1ccc(Br)cc1CNc1ccccc1	none
O=C(Cc1ccccc1Cl)NC1CCN(c2cc(-c3ccccc3)[nH]n2)C1 (centres undefined)	none
CCC(C)NC(=O)c1cc(-c2cccnc2)nc2ccccc12 (centres undefined)	none
NC(c1ccc(F)cc1)c1ccccc1I (centres undefined)	none
O=C(N[C@H]1CCN2C(=O)c3cc(-c4ccc(Cl)cc4)ccc3NC(=O)[C@@H]2C1)c1ccncc1	none
CN(C)C(=O)Cc1c[nH]c2ncc(-c3cccnc3)cc12	none
CNC(=O)[C@@H]1CN(C(=O)CCn2cccn2)C[C@H]1COC	none
CN(C)c1cccc(C(=O)NCC2CCN(c3cc(-c4ccccc4)[nH]n3)CC2)c1	KDM5B inhibitor 25µM
CC(C)S(=O)(=O)N1CCC(Oc2ncccc2C(=O)N(C)C)C1 (centres undefined)	none
O=C1CCCN1c1cccc(-c2csc(-c3ccccc3)n2)c1	none
O=C(Nc1ccc(Cl)cc1)c1ccc(-n2cnc3ccccc3c2=O)cc1	none
O=C1CC(c2ccccc2)N(Cc2ccncc2)CCCN(C(=O)NCc2ccc(F)cc2)CCN1 (centres undefined)	none
Cc1noc(C)c1-c1cc2c(cc(C)n2C)c(-c2cccc([S+](C)(=O)[O-])c2)n1	KDM5B inhibitor 25.1µM
O=C1NCc2ccccc2CC12CCCCN2Cc1ccsc1 (centres undefined)	none
CCOc1ccc(OCc2nc3ccccc3[nH]2)cc1	none
COc1cccc(N2CCN(C(=O)c3cn4ccnc(-c5ccccc5)c4n3)CC2)c1	none
Cc1cc(Cn2cc3c4c(cccc42)[C@H](CC(C)C)N[C@H](C(=O)NCc2cncn2C)C3)no1	none
Cc1ccc(SCc2ccc(C(=O)Nc3ccccc3C)cc2)cc1	none
Cc1nn2c(c1-c1ccccc1Oc1ccccc1)N(Cc1ccc(C(=O)O)cc1)CCC2	KDM5B inhibitor 35.5µM
COC(=O)CNC(=O)c1ccc(C)cc1	none
Cc1cc(CN2CCC3(CC2)CN(c2ccncn2)CC3CO)n(C)n1 (centres undefined)	none
CCOc1ccc(NC(=O)c2cc3c(N4CCSCC4)nc(C)cn3n2)cc1	KDM5B inhibitor 3.98µM
COc1ccc(-c2coc3cc(OCCN4CCCCC4)ccc3c2=O)cc1	none
O=C(NCCCOC1CCCCC1)C1CCCO1 (centres undefined)	none
COC(=O)c1ccc(C2C(C(=O)OC)C(=O)CC(C)(O)C2C(=O)OC)cc1 (centres undefined)	none
O=[N+]([O-])c1ccc(N/N=C/c2ccccc2Br)cc1	none
Cc1cccc(CC(=O)N2CCc3c(nc4cc[nH]n4c3=O)C2)c1	KDM5B inhibitor 31.6µM
Cc1nc2nc(CC(=O)Nc3ccccc3)nn2c(C)c1Cc1ccccc1Cl	none
COc1ccc(-c2cc3nc4c(c(=O)n3[nH]2)CN(C(=O)Cc2ccccc2)CC4)cc1	KDM5B inhibitor 28µM
Cn1cc(CN2CCOC[C@H](Oc3cnccn3)C2)cn1	none
Cc1ccc(-c2nc(-c3ccc(C(C)(C)C)cc3)c(C)s2)cc1	none
COc1ccc(C(=O)Nc2ccc3nc(C)[nH]c3c2)c(OC)c1	none
COc1cccc2cc(-c3nc(-c4ccccc4)cs3)c(=O)oc12	none
CCOC(=O)C1CCN(C(=O)c2cn3ccnc(-c4ccc(C)cc4)c3n2)CC1	none
O=C(NCc1ccncc1)c1cc(-c2ccncc2)nc2ccccc12	none
O=C(c1nc(-c2ccccc2)c2ccccn12)N1CCN(c2ncccn2)CC1	none
CS(=O)(=O)c1ccc(CN2C[C@H](O)C[C@H]2c2nc(-c3ccc4c(c3)OCO4)no2)cc1	none
Cc1ccccc1C(=O)N/N=C/c1sccc1C	none
CC(=O)c1ccc(NC(=O)COC(=O)COc2ccc(C3SCCCS3)cc2)cc1	none
COc1ccc(-c2onc(C)c2C(=O)NCc2c(OC)cc(OC)cc2OC)cc1	none
Cc1ccccc1CC(=O)Nc1ccc(OC2CCCC2)cc1	none
Cc1cc(C(=O)N2CCOCC2)c2c(C3CCNCC3)noc2n1	none
